An excerpt weighted towards active compounds, which were near 0.71% of everything screened.
Cardiac RTF inh: cardiac RTF calcium sensitivity inhibitors, primary screen, biochemical, IANBD-TnC fluorescence, EC70 calcium; hit rate 0.12% among 340,000; IANBD-labeled cardiac RTF, Ca2+ fluorescence; Troponin I, cardiac muscle (Homo sapiens) + Troponin T, cardiac muscle (Homo sapiens) + …; inhibition, % at 7.15 µM;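 active = inhibition above the mean inhibition of all tested compounds plus 3 SD, cut at about 17% in these data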;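 note: assay run at fixed EC70 calcium of 1.6 mM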
RTF Ca sens act: cardiac RTF calcium sensitivity activators, primary screen, biochemical, IANBD-TnC fluorescence, EC20 calcium. IANBD-labeled TnC RTF fluorescence at EC20 calcium; 0% EC20 calcium, 100% full calcium. Troponin I, cardiac muscle (Homo sapiens) + Troponin T, cardiac muscle (Homo sapiens) + …. hit rate 0.24% among 340,000. AID 493008, 2010. activation, % at 7.2 µM;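 active = activation above the mean over all tested compounds plus 3 SD, cut at about 30% in these data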;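 note: rise in fluorescence read as greater calcium sensitivity of cardiac thin filaments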
IDE cell activ: human IDE activators in live cells, primary screen, fluorescence polarization, HEK cells, FAbeta-B substrate; Insulin-degrading enzyme (Homo sapiens), P14735; FAbeta-B cleavage; 0% vehicle, 100% cell-free pure enzyme wells; activation, % at 5.96 µM; hit rate 0.073% among 340,000;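 active = activation above the mean of all tested compounds plus 3 SD, set per screening campaign, cut at about 17% in these data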
IDE inh: human IDE inhibitors in live cells, primary screen, fluorescence polarization, HEK cells, FAbetaB substrate; hit rate 0.41% among 320,000; Insulin-degrading enzyme (Homo sapiens), P14735; inhibition, % at 5.59 µM; FAbetaB cleavage;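 active = percent inhibition above the average of all tested compounds plus 3 SD, set per screening campaign, cut at about 16% in these data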;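 note: IDE supplied by intact live HEK cells; FP after avidin binding of uncleaved biotin substrate so inhibition keeps polarization high; 0% = DMSO wells and 100% = 60 µM reference IDE inhibitor Ii1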
RTF Ca inh conf: cardiac RTF calcium sensitivity inhibitors, confirmation, biochemical, fluorescence readout. AID 504635, 2011. reconstituted cardiac thin filaments. hit rate 8% among 360. inhibition, % at 7.15 µM. shares compounds with Cardiac RTF inh; in the data active = inhibition above about 18%
An asterisk follows results filed as active; · = no result shown.

SMILES | Cardiac RTF inh | RTF Ca sens act | IDE cell activ | IDE inh | RTF Ca inh conf
COc1ccc(S(=O)(=O)N2CCOC23CCN(S(=O)(=O)c2cc(C)ccc2OC)CC3)cc1 | -1 | -2 | -4 | 2 | ·
COc1ccc(CN(C)CC(=O)Nc2ccc(SC(F)F)cc2)cc1OC | 20* | 5 | 4 | 0 | 3
CN(C)c1ccc(-c2sc(Nc3ccccc3)n[n+]2-c2ccc(F)cc2)cc1 | -16 | 0 | -1 | 2 | ·
Cc1ccc(C)c(OCCC(=O)NNC(=O)c2ccccc2)c1 | 17* | -2 | 5 | 4 | 0
CC(C)(C)C(=O)Nc1ncccc1C(O)c1cccc(C(F)(F)F)c1 (configuration not stated) | 19* | -10 | 2 | -1 | -1
O=C(O)CCCN1C(=O)/C(=C\c2ccccc2OCc2ccccc2)SC1=S | 4 | -3 | 6 | 7 | ·
CN(CCCNC(=O)c1ccccc1F)CCCNC(=O)c1ccccc1F | 4 | -5 | 3 | 0 | ·
COc1cc(Cl)cc(/C=C/c2ccc3ccccc3n2)c1OC(C)=O | -3 | -5 | -10 | 5 | ·
COc1ccc(NC(=O)CC23CC4CC(CC(C4)C2)C3)cn1 | 17* | 0 | -1 | -5 | 2
Nc1nnc(SCC(=O)N2CCN(c3ccccc3)CC2)n1-c1ccccc1 | 18* | -6 | 3 | -3 | -2
CC(C)NC(=O)C1CCN(C2CCN(C(=O)c3scc4c3CCCC4)CC2)CC1 | -5 | 0 | -1 | 11 | ·
COc1cccc(=O)c2c(C)n(-c3cc(C)cc(C)c3)c(C)c12 | -3 | 3 | -2 | 7 | ·
Cc1[nH][nH]c(=O)c1N=Nc1ccc(S(N)(=O)=O)cc1 | · | · | · | 6 | ·
O=C(O)/C=C/C(=O)Nc1c(F)cccc1F | -8 | 8 | -1 | 3 | ·
C#CCOCCOCCOCCNc1nc(N2CCN(C(=O)CCCCCCCCCCNC(=O)[C@H](CCCCN)n3cc(CCO)nn3)CC2)nc(N2CCN(C(=O)CCCCCCCCCCNC(=O)[C@@H]([C@H](C)O)n3cc(C)nn3)CC2)n1 | -12 | 6 | 12 | 6 | ·
N#CC1=C(N)SC(N)=C(C#N)C1c1ccc([N+](=O)[O-])cc1 | -23 | 10 | -4 | 1 | ·
CCOC(=O)C(Cc1cc(N)c(Oc2ccc(OC)cc2)c(N)c1)NC(C)=O (configuration not stated) | -1 | -6 | -2 | · | ·
Fc1ccccc1CSc1ccc(-c2ccco2)nn1 | 19* | -5 | 1 | 7 | -2
O=C1/C(=C/c2cccc(O)c2)SC(=S)N1CC1CCCO1 (configuration not stated) | -4 | -5 | 3 | -3 | ·
COc1ccccc1-n1c(SCC(=O)Nc2ccc(C)cc2)nc(O)cc1=O | 18* | -1 | -6 | -6 | -2
CC1CCN(C(=O)COC(=O)CSc2ccc(C(N)=O)cc2[N+](=O)[O-])CC1 | 17* | -1 | 1 | -4 | 1
CCCCNC(=O)CSc1nc2ccc(N3CCOCC3)cc2c(=O)n1Cc1ccc(OC)cc1 | 19* | 1 | 3 | · | -1
Cc1cc(C)nc(NN=C2CCCC2)n1 | 1 | 2 | 2 | 2 | ·
O=C(Nc1ccc(F)cc1)N1CCN(c2nc3ccccc3s2)CC1 | -1 | 2 | -7 | 12 | ·
COc1ccc(S(=O)(=O)n2ccc(-c3ccc(OCCN(C)c4ccccn4)cc3)n2)cc1 | 17* | -2 | 3 | -3 | -2
SMILES | Cardiac RTF inh | RTF Ca sens act | IDE cell activ | IDE inh | RTF Ca inh conf
O=C(O)c1ccccc1N=Nc1ccc(O)cc1 | 18* | 1 | 20* | -14 | -6
Cc1ccccc1C(=O)Nc1ccnc(-c2ccncc2)n1 | -5 | 4 | -3 | 7 | ·
Cc1nc2c(-c3ccc(F)cc3)cnn2c(N)c1-c1ccccc1 | 20* | -11 | 4 | 5 | 3
Cc1ccc(C)n1Cc1ccc(C(=O)O)cc1 | 71* | -35 | -4 | 5 | 22*
CC1(NCc2ccc(Cl)cc2)COP(=O)(NCc2ccccc2)OC1 (configuration not stated) | -8 | 0 | 2 | · | ·
CN(Cc1nc2ccccc2c(=O)[nH]1)C(=O)C1CC(=O)N(c2cccc3ccccc23)C1 (configuration not stated) | -6 | -2 | 0 | 6 | ·
COc1ccccc1OCC(O)COC(N)=O (configuration not stated) | 18* | -1 | 6 | -2 | 2
CC(C)c1ccc(NC(=O)NCc2ccccn2)cc1 | 2 | -6 | 2 | -2 | ·
C[C@H]1CN=C(Nc2ccccc2)N1CCCC1CCCC1 | 19* | 1 | 0 | 6 | -2
Cc1cc(C)cc(NCc2cc(=O)oc3cc(-c4ccccc4)c(O)cc23)c1 | -3 | 6 | -2 | 5 | ·
O=C(OCC(=O)N1CCc2ccccc21)c1ccncc1 | -6 | 1 | 5 | 2 | ·
O=c1cc(N2CCc3ccccc32)[nH]c(=O)n1-c1ccccc1Cl | 17* | -2 | 4 | -1 | -3
O=C(Nc1ccc(N=Nc2ccccc2)c(NC(=O)C2CCCO2)c1)C1CCCO1 (configuration not stated) | 21* | -6 | 2 | -6 | -1
Cc1c(Cl)c([N+](=O)[O-])nn1CC(=O)NCc1cccs1 | 18* | 11 | 7 | 4 | -3
COc1ccc(C2=CC3=C(Br)C(=O)C(C)(OC(=O)c4cccs4)C(=O)C3=CO2)cc1 (configuration not stated) | 20* | -18 | -1 | -4 | 0
O=C(N/N=C/c1sc2ccccc2c1O)c1cccc2ccccc12 | -11 | 8 | -16 | 4 | ·
Cc1cc(=O)oc2cc(OC(=O)c3ccccc3)ccc12 | -4 | -11 | 4 | 3 | ·
